# High-throughput results: PubChem, National Center for Advancing Translational Sciences (NCATS)
# Hits are enriched below; roughly 19% of the tested compounds scored in any of these assays.
# TDP1 cell noCPT: qHTS for Inhibitors of human tyrosyl-DNA phosphodiesterase 1 (TDP1): qHTS in cells in absence of CPT. DT40 Tdp1-/- hTDP1 cells, no CPT, ATP luminescence, 48 h. Potency, µM (top dose mostly 46.2 µM), without a hit: at the top dose activity change, negative = growth inhibition, actives largely listed as inhibitors. 15% of 420,000 active. AID 686978, 2013; note: potency is the fitted concentration of half-maximal effect; nearly all actives have a fitted effect of over 55% in size
#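 Compound effects on proliferation are scored in DT40 Tdp1-/-;hTDP1 cells in the absence of CPT. ATP levels (CellTiter-Glo luminescence) are recorded after a ≥48 hr, 37 °C incubation.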
# HT1080 IDH1KD tx: qHTS for induction of synthetic lethality in tumor cells producing 2HG: qHTS for the HT-1080-IDH1KD cell line; HT-1080 IDH1 knockdown viability, ATP luminescence, 48 h; Potency, µM (series often up to 46.1 µM), inactives show at the top dose activity, negative = toxicity, actives largely listed as cytotoxic; 2% of 360,000 active; AID 686971, 2013;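 note: potency is the fitted concentration of half-maximal effect; 0% = DMSO wells and -100% = cell-free medium wells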
#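 Viability of IDH1-knockdown HT-1080 fibrosarcoma cells was assessed by CellTiter-Glo after 48 h at 37 °C with titrated compound; concentration-effect curves were classified by fit quality and response size.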
# HT1080NT lethal: qHTS for induction of synthetic lethality in tumor cells producing 2HG: qHTS for the HT-1080-NT fibrosarcoma cell line. HT-1080-NT fibrosarcoma viability, CellTiter-Glo ATP luminescence, 48 h. Potency, µM (series often up to 46.1 µM), without a hit: top-dose activity, negative = less viability, actives largely listed as cytotoxic. 1.6% of 360,000 active;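 note: NT is the 2HG producing partner of a matched IDH1 knockdown line; potency is the fitted concentration of half-maximal effect; 0% = DMSO-treated cells and -100% = media-only wells without cells; nearly all actives have a fitted effect of over 55% in size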
#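 Toxicity toward the 2HG-producing NT line was scored as %Activity, normalised to DMSO and no-cell wells, from CellTiter-Glo luminescence after 48 hours' treatment.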
# IL1B secr inh: qHTS for Inhibitors of Inflammasome Signaling: IL-1-beta AlphaLISA Primary Screen. THP-1 LPS/ATP IL-1B secretion, AlphaLISA, 16 h; hits give low values. activity change, % at 57.5 µM. 4.7% of 360,000 active; in the data active = activity change below about -50%; inconclusive = mostly about -30% to -49%
#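 Secreted IL-1B measured by AlphaLISA bead assay after 16 h compound exposure of THP-1 cells; compounds (final up to 57.5 uM) added 1 h before LPS (250 ng/mL) and ATP (1.25 mM) stimulation; lower signal means less secretion.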
# DT40 TDP1 CPT: qHTS for Inhibitors of human tyrosyl-DNA phosphodiesterase 1 (TDP1): qHTS in cells in presence of CPT; AID 686979, 2013; 12% of 420,000 active; chicken DT40 Tdp1-/-;hTDP1 cells + 20 nM CPT, ATP luminescence, 48 h; Potency, µM (titrated, usually from 46.2 µM), inactives show at the top dose activity change, negative = growth inhibition, hits mostly inhibitors; note: potency is the fitted concentration of half-maximal effect; nearly all actives have a fitted effect of over 55% in size
#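 Chicken DT40 Tdp1-/- cells stably complemented with human TDP1 were seeded at 400 cells/well in medium containing 20 nM camptothecin, exposed to pin-transferred compounds, and grown at 37 °C for at least 48 hr. Viability was read as ATP luminescence.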
# * marks the source's active call; other numbers are inactive results; ? = inconclusive; nt = no result given; [ ] = remark or other dose. Unless noted, calls come from the whole dose curve; as a rule, active = well fitted curve in the direction sought with a large enough effect; inconclusive = small, poorly fitted or top-dose-only effect, or another doubt; inactive = no such curve, though single readings can be large; an effect the other way counts as inactive or inconclusive. Unless noted, % is set by controls: 0 for no effect and ±100 for the full control effect.
SMILES,TDP1 cell noCPT,HT1080 IDH1KD tx,HT1080NT lethal,IL1B secr inh,DT40 TDP1 CPT
Cc1ccc([C@H]2C(C(=O)O)=CCN2S(=O)(=O)c2ccc(C)cc2)cc1,-10.4%,17.8%,-1.0%,38.7,0.2%
COc1ccc(C(=O)Nc2ccc3[nH]ccc3c2)cc1OC,3.0%,-16.8%,-12.2%,-27.4,12.7%
CCOc1ccc2nc(N3CCCC(C(=O)NCCCN4CCCCC4)C3)sc2c1 (centres undefined),?,?,18.4µM*,0.0,?
COc1cccc(CNC(=O)c2oc3c(c2C)-c2nn(Cc4cccc(Cl)c4)cc2CC3)c1OC,20.6µM*,nt,nt,nt,16.4µM*
O=C(NCCC1=CCCCC1)C(=O)NCC(c1ccco1)N1CCN(c2ccccc2)CC1 (centres undefined),9.2µM*,0.1%,4.7%,30.3,11.6µM*
CCn1c(C(=O)N2CCCC(C(=O)N3CCN(c4ccccc4)CC3)C2)cc2sccc21 (centres undefined),23.1µM*,nt,nt,nt,?
CCOC(=O)[C@H]1[C@H]2COc3ccc(C)cc3[C@@H]2N2C(=O)c3ccc(F)cc3NC(=O)[C@@]12C,-20.3%,-12.8%,6.0%,-13.6,-20.3%
CC1CCN(CC(O)COC2CC(C)CCC2C(C)C)CC1 (centres undefined),16.4µM*,-22.5%,?,0.0,?
CC(=O)c1c(NC(=O)c2ccccc2)[nH]c(-c2ccccc2)nc1=S,23.1µM*,18.9%,-6.0%,43.3,?
NC(=O)CSc1nc(-c2ccccc2Cl)ns1,1.6%,4.3%,4.6%,-6.4,-10.2%
Cc1cccc(-n2ncc3c(NCc4ccccc4)ncnc32)c1,6.51µM*,18.4µM*,?,22.7,4.61µM*
CCOc1ccccc1NC(=O)C(OC(=O)c1ccccc1O)c1ccccc1 (centres undefined),?,11.3%,7.8%,-11.5,?
CC(C)C(=O)NC(=S)N1CCc2ccccc21,?,0.8%,2.8%,1.1,8.0%
C=CCN1C(=O)/C(=C\c2ccc(Oc3nc(N4CCOCC4)nc(N4CCOCC4)n3)c(OC)c2)SC1=S,?,5.9%,4.1%,29.8,?
COc1cccc2cc(C(=O)C3=C(O)C(=O)N(Cc4ccco4)C3c3cccnc3)oc12 (centres undefined),23.1µM*,4.6%,11.9%,24.0,?
CN1c2ccccc2Oc2nnc(N3CCN(Cc4ccccc4)CC3)cc21,?,-23.5%,1.1%,-96.1*,?
CCCCNC(=O)c1ccc2nc(-c3ccco3)c(-c3ccco3)nc2c1,?,-0.5%,-11.0%,-7.2,?
CCCC(=O)N1N=C(c2ccccc2)CC1c1cn(C)c2ccccc12 (centres undefined),?,0.5%,5.3%,-56.0*,?
COc1cc2ccc(C(=O)O)cc2cc1OC,-6.7%,-2.1%,-0.6%,-15.1,15.9%
COc1cccc(-c2sc3ccc(OC)cc3c2-c2ccc(OCCN(C)C)cc2)c1,16.4µM*,?,?,-62.0*,23.1µM*
O=C(CSc1nnc(-c2ccc(S(=O)(=O)N3CCCC3)cc2)o1)NCc1ccccc1,18.4µM*,-9.0%,-25.5%,5.1,23.1µM*
COc1ccc(CCCNC(=O)C2(C)Cc3c(-c4ccc(C(N)=O)cc4)ccnc3O2)cc1 (centres undefined),?,6.3%,3.6%,-18.3,?
CC(=O)c1sc(NC(=O)C2CC(=O)N(Cc3ccco3)C2)nc1-c1ccccc1 (centres undefined),-23.4%,-4.2%,-5.2%,-94.6*,-11.3%
O=C(c1ccoc1)N1CCN(c2cc(-c3ccncc3)nc3cc(-c4cccc(Cl)c4)nn23)CC1,5.8µM*,1.0%,0.4%,-11.4,13µM*
COCC(=O)Nc1cc(C(=O)N2CC3CC4CC(C3)CC2C4)c2c(c1)nc(-c1ccncc1)n2C,?,nt,nt,nt,0.8%[9.04 µM]
SMILES,TDP1 cell noCPT,HT1080 IDH1KD tx,HT1080NT lethal,IL1B secr inh,DT40 TDP1 CPT
Cc1ccc(OCCN2CCN(c3nc(NCc4ccco4)c4ccccc4n3)CC2)cc1,14.6µM*,-14.3%,-12.0%,-60.4*,?
COc1ccc(C(=O)Nc2cccc(C(=O)NCc3ccccc3)c2)cc1,?,?,-24.1%,3.6,20.6µM*
CCOC(=O)c1nnn(-c2ccccc2)c1C,-11.3%,-8.1%,-6.3%,-19.8,-4.3%
COc1ccc(CN2C[C@@H](CO)O[C@@H](n3cnc4c(NCc5ccc(F)cc5)ncnc43)C2)cc1,?,-18.8%,-2.7%,28.3,?
Nc1nc(N)c2cc(S(=O)(=O)c3ccc4ccccc4c3)ccc2n1,1.84µM*,3.26µM*,8.2µM*,7.7,?
Cc1cc(C)nc(S[C@@H]2C[C@@H](C(=O)N3CCCN(C)CC3)N(Cc3cc(F)ccc3F)C2)n1,-5.9%,nt,nt,nt,-8.3%
CC(C)CN(C(=O)CCc1ccccc1Cl)c1c(N)n(Cc2ccccc2)c(=O)[nH]c1=O,-11.3%,7.5%,6.3%,-9.1,-7.4%
COc1ccc(C(=O)C[n+]2cccc3cc(Cl)ccc32)cc1,15.8µM*,nt,nt,nt,?
CCn1c(C(=O)N2CCC(C(=O)N3CCN(c4ccccn4)CC3)CC2)cc2sccc21,25.9µM*,-1.2%,16.9%,-24.6,?
COc1cccc(CN(C)C(=O)c2cc(-c3cccs3)nc3ccccc23)c1,18.4µM*,-29.1%,?,-11.1,20.6µM*
O=[N+]([O-])c1cc(S(=O)(=O)C(F)(F)F)ccc1Sc1nc2ccccc2[nH]1,7.31µM*,18.4µM*,?,-102.9*,7.31µM*
CCOC(=O)c1ccc(CN(Cc2ccc(F)cc2)S(=O)(=O)c2ccc(F)c(C(=O)Nc3ccccc3C(F)(F)F)c2)cc1,-19.0%,nt,nt,nt,-25.4%
C1=Nc2c(NCc3ccccc3)ncnc2Oc2ccccc21,1.03µM*,?,-3.3%,-22.5,3.66µM*
O=C(c1ccc2c(c1)N(Cc1ccccc1)CCS2)N1CCCCC1,-29.5%,-8.7%,-1.8%,9.2,-29.6%
Cc1ccnc(N/C=C(\C#N)c2nc(-c3cccc(Br)c3)cs2)c1,18.4µM*,?,-11.1%,-8.4,20.6µM*
